# PubChem BioAssay (EPA / NIEHS)
# Active and inactive are the calls of the source. Rule for the calls: active = hit-call score of the fitted dose curve at least 0.9, where 1 is the maximum; inactive = score below 0.9.
# What was measured:
# Settings in all cases: actives raise or lower the signal
# [1] = CEETOX_H295R_11DCORT: CeeTox H295R High-throughput Steroidogenesis Assay for 11-Deoxycortisol (11DCORT) (AID 2283432);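 for AC50: 11-deoxycortisol secreted into the medium measured by LC-MS/MS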
# Summary of the method: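 Steroidogenesis in human H295R cells: 48 h chemical exposure after forskolin priming, 11-deoxycortisol measured by LC-MS/MS.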
# [2] = CEETOX_H295R_OHPREG: CeeTox H295R High-throughput Steroidogenesis Assay for OH-Pregnenolone (OHPREG) (AID 2283434)
# Summary of the method: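 Secreted 17alpha-hydroxypregnenolone measured by HPLC-MS/MS after liquid-liquid extraction. Human adrenal H295R cells received 48 h forskolin (10 uM) stimulation before 48 h chemical exposure at 0.1% final DMSO; MTT viability in same wells; bidirectional fit against DMSO.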
# [3] = CEETOX_H295R_OHPROG: CeeTox H295R High-throughput Steroidogenesis Assay for OH-Progesterone (OHPROG) (AID 2283435);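 for AC50: 17alpha-hydroxyprogesterone secreted into medium measured by HPLC-MS/MS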
# Summary of the method: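 Medium steroid levels read by LC-MS/MS after 48 h chemical treatment (0.1% DMSO) of human adrenal H295R cells that had been forskolin-primed (10 uM, 48 h). Gain or loss fitted against DMSO; MTT cytotoxicity checked per well.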
# [4] = CEETOX_H295R_CORTIC: CeeTox H295R High-throughput Steroidogenesis Assay for Corticosterone (CORTIC) (AID 2283437)
# Summary of the method: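 Medium corticosterone was quantified by tandem mass spectrometry following 48 hours of chemical exposure (0.1% DMSO) in human H295R cells previously stimulated 48 hours with 10 uM forskolin. Viability checked by MTT; chemicals diluted and retested when viability fell below 70%.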
# [5] = CEETOX_H295R_CORTISOL: CeeTox H295R High-throughput Steroidogenesis Assay for Cortisol (AID 2283438)
# Summary of the method: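 Cortisol measured by HPLC-MS/MS after MTBE extraction of medium from H295R cells exposed 48 h to chemical (0.1% DMSO), following 48 h prestimulation with 10 uM forskolin. Viability assessed by MTT in the same wells.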
# [6] = CEETOX_H295R_DOC: CeeTox H295R High-throughput Steroidogenesis Assay for DOC (AID 2283439)
# Summary of the method: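 11-Deoxycorticosterone quantified in medium by MTBE extraction and HPLC-MS/MS after 48 h chemical exposure (0.1% DMSO) of forskolin-primed (10 uM, 48 h) H295R cells. Same-well MTT viability; data fitted bidirectionally against DMSO.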
# [7] = CEETOX_H295R_ESTRADIOL: CeeTox H295R High-throughput Steroidogenesis Assay for Estradiol (AID 2283440);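 note: estradiol secreted into medium quantified by LC-MS/MS after dansyl derivatisation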
# Summary of the method: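 Readout is estradiol in conditioned medium, quantified by reverse-phase HPLC-MS/MS against a 7-point standard curve. Cells: H295R, forskolin-stimulated, then dosed 48 h in 0.1% DMSO; activity fitted in both directions relative to DMSO.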
# [8] = CEETOX_H295R_ESTRONE: CeeTox H295R High-throughput Steroidogenesis Assay for Estrone (AID 2283441)
# Summary of the method: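 Estrone secreted into medium quantified by LC-MS/MS after dansyl chloride derivatization, following 48 h chemical exposure (0.1% DMSO final) of forskolin-prestimulated (10 uM, 48 h) H295R cells; gain or loss fitted against DMSO; MTT viability in same wells.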
# [9] = CEETOX_H295R_PROG: CeeTox H295R High-throughput Steroidogenesis Assay for Progesterone (PROG) (AID 2283442);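 for AC50: human H295R adrenal cells primed with 10 µM forskolin before dosing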
# Summary of the method: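 Measured analyte is progesterone secreted by H295R cells at 48 h of chemical treatment, following 10 uM forskolin priming. Quantitation used HPLC-MS/MS against a 7-point standard curve; cytotoxicity was checked by MTT absorbance.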
# [10] = CEETOX_H295R_ANDR: CeeTox H295R High-throughput Steroidogenesis Assay for Androstenedione (ANDR) (AID 2283436)
# Summary of the method: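 Medium from 48 h chemical-treated H295R adrenal cells was extracted with MTBE and androstenedione measured by LC-MS/MS. Activity was fit in both directions relative to DMSO. Cytotoxic concentrations were re-tested after dilution until MTT viability reached ≥70%.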
structure (smiles),measurement,setting,value
O=C(Nc1ccc([N+](=O)[O-])cc1Cl)c1cc(Cl)ccc1O,outcome,[1],inactive
same,outcome,[2],inactive
same,outcome,[3],inactive
same,outcome,[4],inactive
same,outcome,[5],inactive
same,outcome,[6],inactive
same,outcome,[7],inactive
same,outcome,[8],inactive
same,outcome,[9],inactive
CN(C)C(=O)Nc1ccc(Cl)c(Cl)c1,outcome,[1],inactive
same,outcome,[2],inactive
same,AC50,[3],42.6 µM (active)
same,AC50,[10],30.8 µM (active)
same,outcome,[4],inactive
same,outcome,[5],inactive
same,outcome,[6],inactive
same,outcome,[9],inactive
CCCN(CCC)C(=O)SCC,outcome,[1],inactive
same,outcome,[2],inactive
same,outcome,[3],inactive
same,outcome,[10],inactive
same,outcome,[4],inactive
same,outcome,[5],inactive
same,outcome,[6],inactive
same,outcome,[7],inactive
same,outcome,[8],inactive
same,outcome,[9],inactive
c1ccc(Nc2ccccc2)cc1,outcome,[2],inactive
same,outcome,[3],inactive
same,outcome,[9],inactive
CCCCCOC(=O)COc1cc(N2C(=O)C3=C(CCCC3)C2=O)c(F)cc1Cl,outcome,[1],inactive
same,outcome,[2],inactive
same,outcome,[3],inactive
same,outcome,[4],inactive
same,outcome,[5],inactive
same,outcome,[6],inactive
same,outcome,[7],inactive
same,outcome,[8],inactive
same,outcome,[9],inactive
CSC(=O)c1cccc2nnsc12,outcome,[1],inactive
same,AC50,[2],55.6 µM (active)
same,AC50,[3],50 µM (active)
same,outcome,[10],inactive
same,AC50,[4],23 µM (active)
same,outcome,[5],inactive
same,outcome,[6],inactive
same,outcome,[9],inactive
CCCCOC(=O)[C@@H](C)Oc1ccc(Oc2ccc(C(F)(F)F)cn2)cc1,outcome,[1],inactive
same,outcome,[2],inactive
same,outcome,[3],inactive
same,outcome,[4],inactive
same,outcome,[5],inactive
same,outcome,[6],inactive
same,outcome,[7],inactive
same,outcome,[8],inactive
same,outcome,[9],inactive
CCNc1nc(N)nc(Cl)n1,outcome,[2],inactive
same,outcome,[3],inactive
same,outcome,[9],inactive
CCCCOCCOCCOCc1cc2c(cc1CCC)OCO2,AC50,[2],5 µM (active)
same,outcome,[3],inactive
same,outcome,[10],inactive
same,outcome,[9],inactive
C=CCOC(Cn1ccnc1)c1ccc(Cl)cc1Cl (configuration not stated),AC50,[1],0.775 µM (active)
same,outcome,[2],inactive
same,AC50,[3],0.142 µM (active)
same,outcome,[4],inactive
same,AC50,[5],0.159 µM (active)
same,outcome,[6],inactive
same,AC50,[9],0.296 µM (active)
CC(C)(c1ccc(O)cc1)c1ccc(O)cc1,outcome,[2],inactive
same,outcome,[3],inactive
same,AC50,[10],3.26 µM (active) [middle of 4 runs]
same,outcome,[7],inactive
same,outcome,[8],inactive
same,outcome,[9],inactive
C[C@]12C[C@H](O)[C@H]3[C@@H](CCC4=CC(=O)CC[C@@]43C)[C@@H]1CC[C@@H]2C(=O)CO,AC50,[1],34.4 µM (active)
same,AC50,[2],16.1 µM (active)
same,AC50,[3],72.2 µM (active)
same,AC50,[4],1.04 µM (active)
same,outcome,[5],inactive
same,outcome,[6],inactive
same,outcome,[8],inactive
CCOC(=O)c1ccc(O)cc1,AC50,[1],85.1 µM (active)
same,outcome,[2],inactive
same,AC50,[3],31 µM (active)
same,outcome,[4],inactive
same,outcome,[5],inactive
same,AC50,[6],37.7 µM (active)
same,outcome,[7],inactive
same,outcome,[8],inactive
same,AC50,[9],36.5 µM (active)
CC(=O)[C@H]1CC[C@H]2[C@@H]3CCC4=CC(=O)CC[C@]4(C)[C@H]3CC[C@]12C,AC50,[2],7.97 µM (active)
same,outcome,[3],inactive
same,outcome,[7],inactive
same,outcome,[8],inactive
same,AC50,[9],5 µM (active)
